# Test results as given in publication PMC7862700, “An all-to-all approach to the identification of sequence-specific readers for epigenetic DNA modifications on cytosine”.
# Key:
# Test in all cases: DAPPL (digital affinity profiling via proximity ligation, sequencing); 10 mM Tris-HCl pH 7.5, 50 mM NaCl, 1 mM DTT, 4% glycerol, room temperature, 30 min; GST-TFs on glutathione beads, 16-mer random dsDNA library, 0.1% formaldehyde crosslink after washing; high values mean tight binding
# FLI1 = biological target: T1, FLI1 (Homo sapiens, UniProt Q01543 1-452); conditions: protein: recombinant; tags: N-terminal GST; dsDNA, one strand shown
# T1 sequence: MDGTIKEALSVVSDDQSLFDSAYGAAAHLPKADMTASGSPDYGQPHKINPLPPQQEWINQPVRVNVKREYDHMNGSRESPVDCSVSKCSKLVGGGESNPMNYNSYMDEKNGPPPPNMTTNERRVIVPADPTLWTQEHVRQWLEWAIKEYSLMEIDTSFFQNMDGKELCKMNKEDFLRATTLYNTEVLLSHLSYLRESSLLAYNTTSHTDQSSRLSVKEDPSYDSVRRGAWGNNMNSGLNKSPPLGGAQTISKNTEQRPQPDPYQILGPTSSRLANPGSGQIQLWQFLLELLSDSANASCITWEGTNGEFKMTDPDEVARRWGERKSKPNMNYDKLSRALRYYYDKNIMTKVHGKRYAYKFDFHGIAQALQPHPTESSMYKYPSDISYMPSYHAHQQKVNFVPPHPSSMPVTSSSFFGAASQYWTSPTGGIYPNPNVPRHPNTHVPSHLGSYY
# Procedure, shortened: (§1)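 GST fusions of human transcription factors were expressed in yeast and captured with glutathione beads. Once given DNA barcodes and pooled alongside a tag-only sample, they were incubated for 30 min at room temperature with 200 nmole of a random double-stranded 16-mer DNA library in Tris/NaCl/DTT/glycerol buffer, then washed, crosslinked (0.1% formaldehyde), proximity-ligated, PCR-amplified and sequenced on an Illumina NextSeq500. The binding signal of each hexamer is its read frequency for a factor divided by its frequency for the tag-only sample.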
# ELK1 = biological target: T2, ELK1 (Homo sapiens, UniProt P19419 1-428); conditions: protein: recombinant; tags: N-terminal GST; dsDNA, one strand shown
# T2 sequence: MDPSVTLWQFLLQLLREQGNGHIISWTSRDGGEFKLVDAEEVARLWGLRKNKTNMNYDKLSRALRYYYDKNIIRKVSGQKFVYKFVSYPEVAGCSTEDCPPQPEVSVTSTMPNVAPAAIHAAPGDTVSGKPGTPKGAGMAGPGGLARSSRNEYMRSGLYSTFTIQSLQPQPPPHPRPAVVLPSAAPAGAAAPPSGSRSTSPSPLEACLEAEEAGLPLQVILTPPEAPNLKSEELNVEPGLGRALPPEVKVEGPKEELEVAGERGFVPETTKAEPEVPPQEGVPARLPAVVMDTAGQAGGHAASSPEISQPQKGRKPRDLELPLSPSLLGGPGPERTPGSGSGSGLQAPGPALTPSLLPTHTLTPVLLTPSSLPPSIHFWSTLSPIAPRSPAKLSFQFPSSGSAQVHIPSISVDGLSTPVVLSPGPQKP
# Procedure, shortened: as §1
# GABPA = biological target: T3, GABPA (Homo sapiens, UniProt Q06546 1-454); conditions: protein: recombinant; tags: N-terminal GST; dsDNA, one strand shown
# T3 sequence: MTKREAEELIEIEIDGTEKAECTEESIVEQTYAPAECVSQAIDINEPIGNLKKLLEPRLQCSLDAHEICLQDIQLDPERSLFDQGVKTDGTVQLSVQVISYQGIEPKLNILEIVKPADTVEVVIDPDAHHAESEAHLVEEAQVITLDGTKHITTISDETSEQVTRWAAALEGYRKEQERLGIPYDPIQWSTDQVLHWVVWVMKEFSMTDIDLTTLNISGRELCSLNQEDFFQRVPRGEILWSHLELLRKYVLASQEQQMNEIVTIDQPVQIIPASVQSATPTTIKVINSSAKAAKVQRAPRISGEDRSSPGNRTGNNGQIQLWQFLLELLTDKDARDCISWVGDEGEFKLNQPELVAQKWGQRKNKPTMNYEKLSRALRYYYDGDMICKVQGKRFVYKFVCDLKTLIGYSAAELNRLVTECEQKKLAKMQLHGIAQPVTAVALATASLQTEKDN
# Procedure, shortened: as §1
# ERG = biological target: T4, ERG (Homo sapiens, UniProt P11308 1-479); conditions: protein: recombinant; tags: N-terminal GST; dsDNA, one strand shown
# T4 sequence: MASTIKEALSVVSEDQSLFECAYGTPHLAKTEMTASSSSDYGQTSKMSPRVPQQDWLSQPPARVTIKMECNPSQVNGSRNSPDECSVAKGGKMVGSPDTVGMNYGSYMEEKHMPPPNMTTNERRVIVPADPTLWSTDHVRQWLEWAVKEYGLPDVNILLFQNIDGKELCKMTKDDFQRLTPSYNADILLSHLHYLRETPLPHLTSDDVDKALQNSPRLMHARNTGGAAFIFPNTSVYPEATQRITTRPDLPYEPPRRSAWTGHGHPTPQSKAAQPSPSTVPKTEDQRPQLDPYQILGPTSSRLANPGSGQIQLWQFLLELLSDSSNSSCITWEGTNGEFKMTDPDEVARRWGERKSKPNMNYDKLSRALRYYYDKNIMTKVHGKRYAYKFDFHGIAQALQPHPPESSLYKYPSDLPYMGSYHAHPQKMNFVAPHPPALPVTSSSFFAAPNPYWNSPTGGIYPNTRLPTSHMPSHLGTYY
# Procedure, shortened: as §1
# ELF1 = ELF1 (Homo sapiens, UniProt P32519 1-619); conditions: protein: recombinant; tags: N-terminal GST; dsDNA, one strand shown
# Procedure, shortened: as §1
# EHF = biological target: T5, EHF (Homo sapiens, UniProt Q9NZC4 1-300); conditions: protein: recombinant; tags: N-terminal GST; dsDNA, one strand shown
# T5 sequence: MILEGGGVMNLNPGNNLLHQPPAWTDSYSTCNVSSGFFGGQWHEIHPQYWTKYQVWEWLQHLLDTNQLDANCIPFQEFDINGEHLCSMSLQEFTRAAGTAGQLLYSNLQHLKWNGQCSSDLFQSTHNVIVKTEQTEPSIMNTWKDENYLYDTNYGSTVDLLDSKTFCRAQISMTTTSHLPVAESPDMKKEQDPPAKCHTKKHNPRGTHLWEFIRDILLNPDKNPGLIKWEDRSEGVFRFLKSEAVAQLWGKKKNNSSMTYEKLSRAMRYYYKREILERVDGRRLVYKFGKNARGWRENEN
# Procedure, shortened: as §1
# SPI1 = SPI1 (Homo sapiens, UniProt P17947 1-270); conditions: protein: recombinant; tags: N-terminal GST; dsDNA, one strand shown
# Procedure, shortened: as §1
# SPIB = SPIB (Homo sapiens, UniProt Q01892 1-262); conditions: protein: recombinant; tags: N-terminal GST; dsDNA, one strand shown
# Procedure, shortened: as §1
# ELK3 = biological target: T6, ELK3 (Homo sapiens, UniProt P41970 1-407); conditions: protein: recombinant; tags: N-terminal GST; dsDNA, one strand shown
# T6 sequence: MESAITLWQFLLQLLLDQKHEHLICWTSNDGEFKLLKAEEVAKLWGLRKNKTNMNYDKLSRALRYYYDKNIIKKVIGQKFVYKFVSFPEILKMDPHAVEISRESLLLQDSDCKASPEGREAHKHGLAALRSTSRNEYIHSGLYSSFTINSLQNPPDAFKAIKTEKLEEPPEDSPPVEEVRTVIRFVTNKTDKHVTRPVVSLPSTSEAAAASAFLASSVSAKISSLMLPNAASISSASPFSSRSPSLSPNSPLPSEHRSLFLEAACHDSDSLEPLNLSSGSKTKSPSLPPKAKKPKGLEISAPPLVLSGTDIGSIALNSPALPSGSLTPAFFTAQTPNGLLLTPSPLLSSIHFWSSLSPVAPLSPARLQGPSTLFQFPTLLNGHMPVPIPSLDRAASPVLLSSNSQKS
# Procedure, shortened: as §1
# FEV = biological target: T7, FEV (Homo sapiens, UniProt Q99581 1-238); conditions: protein: recombinant; tags: N-terminal GST; dsDNA, one strand shown
# T7 sequence: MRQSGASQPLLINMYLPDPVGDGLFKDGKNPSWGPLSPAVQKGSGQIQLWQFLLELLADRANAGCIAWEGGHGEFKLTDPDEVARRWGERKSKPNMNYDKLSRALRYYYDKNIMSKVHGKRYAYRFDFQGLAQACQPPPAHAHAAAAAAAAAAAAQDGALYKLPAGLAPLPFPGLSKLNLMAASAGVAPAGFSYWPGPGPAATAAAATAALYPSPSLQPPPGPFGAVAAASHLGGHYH
# Procedure, shortened: as §1
# ETV5 = ETV5 (Homo sapiens, UniProt P41161 1-510); conditions: protein: recombinant; tags: N-terminal GST; dsDNA, one strand shown
# Procedure, shortened: as §1
# HSF1 = HSF1 (Homo sapiens, UniProt Q00613 1-529); conditions: protein: recombinant; tags: N-terminal GST; chain copies: 3; dsDNA, one strand shown
# Procedure, shortened: as §1
# SPIC = biological target: T8, SPIC (Homo sapiens, UniProt Q8N5J4 1-248); conditions: protein: recombinant; tags: N-terminal GST; dsDNA, one strand shown
# T8 sequence: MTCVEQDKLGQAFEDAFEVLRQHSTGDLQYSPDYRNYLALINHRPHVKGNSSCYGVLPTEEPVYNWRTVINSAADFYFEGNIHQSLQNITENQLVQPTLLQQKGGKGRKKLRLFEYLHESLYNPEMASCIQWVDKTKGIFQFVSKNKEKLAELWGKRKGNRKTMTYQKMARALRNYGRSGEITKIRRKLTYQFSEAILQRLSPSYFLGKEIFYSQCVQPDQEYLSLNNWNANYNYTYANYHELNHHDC
# Procedure, shortened: as §1
# ELF4 = ELF4 (Homo sapiens, UniProt Q99607 1-663); conditions: protein: recombinant; tags: N-terminal GST; dsDNA, one strand shown
# Procedure, shortened: as §1
# ELK4 = biological target: T9, ELK4 (Homo sapiens, UniProt P28324-2 1-405); conditions: protein: recombinant; tags: N-terminal GST; dsDNA, one strand shown
# T9 sequence: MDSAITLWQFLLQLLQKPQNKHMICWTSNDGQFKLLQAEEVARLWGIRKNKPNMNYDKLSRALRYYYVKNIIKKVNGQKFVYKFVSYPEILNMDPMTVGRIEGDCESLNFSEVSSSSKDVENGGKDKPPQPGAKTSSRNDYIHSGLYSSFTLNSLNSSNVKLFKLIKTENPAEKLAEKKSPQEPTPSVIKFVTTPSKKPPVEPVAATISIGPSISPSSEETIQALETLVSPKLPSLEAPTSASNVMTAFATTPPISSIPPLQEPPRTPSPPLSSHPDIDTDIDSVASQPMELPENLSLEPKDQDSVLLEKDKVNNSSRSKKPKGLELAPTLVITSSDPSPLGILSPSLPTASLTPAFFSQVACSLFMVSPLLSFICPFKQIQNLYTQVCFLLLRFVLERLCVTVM
# Procedure, shortened: as §1
# ETV2 = biological target: T10, ETV2 (Homo sapiens, UniProt O00321 1-342); conditions: protein: recombinant; tags: N-terminal GST; dsDNA, one strand shown
# T10 sequence: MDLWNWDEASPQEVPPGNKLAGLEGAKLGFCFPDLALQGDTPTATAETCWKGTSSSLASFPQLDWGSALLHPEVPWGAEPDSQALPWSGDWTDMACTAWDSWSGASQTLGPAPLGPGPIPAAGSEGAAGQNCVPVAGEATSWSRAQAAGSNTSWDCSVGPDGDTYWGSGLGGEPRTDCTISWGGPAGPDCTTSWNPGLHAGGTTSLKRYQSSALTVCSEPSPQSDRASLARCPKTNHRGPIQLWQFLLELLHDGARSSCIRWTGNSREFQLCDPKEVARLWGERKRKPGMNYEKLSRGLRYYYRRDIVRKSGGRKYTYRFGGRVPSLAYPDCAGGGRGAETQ
# Procedure, shortened: as §1
# ELF3 = biological target: T11, ELF3 (Homo sapiens, UniProt P78545 1-371); conditions: protein: recombinant; tags: N-terminal GST; dsDNA, one strand shown
# T11 sequence: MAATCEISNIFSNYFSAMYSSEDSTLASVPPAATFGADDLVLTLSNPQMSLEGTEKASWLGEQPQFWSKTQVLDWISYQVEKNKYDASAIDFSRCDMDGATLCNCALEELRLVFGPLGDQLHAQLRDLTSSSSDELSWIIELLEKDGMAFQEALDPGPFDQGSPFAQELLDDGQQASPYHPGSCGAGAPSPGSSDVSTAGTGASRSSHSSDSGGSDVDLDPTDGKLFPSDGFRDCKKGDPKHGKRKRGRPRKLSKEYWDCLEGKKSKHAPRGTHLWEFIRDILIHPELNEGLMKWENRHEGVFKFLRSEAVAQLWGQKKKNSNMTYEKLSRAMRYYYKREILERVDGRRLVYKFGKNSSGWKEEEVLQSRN
# Procedure, shortened: as §1
# CRX = CRX (Homo sapiens, UniProt O43186 1-299); conditions: protein: recombinant; tags: N-terminal GST; dsDNA, one strand shown
# Procedure, shortened: as §1
# ETV1 = ETV1 (Homo sapiens, UniProt P50549 1-477); conditions: protein: recombinant; tags: N-terminal GST; dsDNA, one strand shown
# Procedure, shortened: as §1
# Chain of ETV1 (P50549 whole entry): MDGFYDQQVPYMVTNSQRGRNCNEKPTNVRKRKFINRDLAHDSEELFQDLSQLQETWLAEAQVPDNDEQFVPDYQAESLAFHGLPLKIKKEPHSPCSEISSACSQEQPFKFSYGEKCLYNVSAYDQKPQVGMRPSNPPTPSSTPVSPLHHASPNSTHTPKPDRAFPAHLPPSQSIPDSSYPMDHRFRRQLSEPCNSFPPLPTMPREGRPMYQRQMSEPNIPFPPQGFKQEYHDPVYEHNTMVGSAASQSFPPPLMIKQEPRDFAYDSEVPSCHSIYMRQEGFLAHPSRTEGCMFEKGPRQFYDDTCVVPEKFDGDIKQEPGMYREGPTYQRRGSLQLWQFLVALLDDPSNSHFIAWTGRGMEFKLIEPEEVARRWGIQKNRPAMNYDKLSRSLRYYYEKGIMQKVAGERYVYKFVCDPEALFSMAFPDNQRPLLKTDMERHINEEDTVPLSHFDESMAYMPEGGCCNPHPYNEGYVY
# Chain of ETV5 (P41161 whole entry): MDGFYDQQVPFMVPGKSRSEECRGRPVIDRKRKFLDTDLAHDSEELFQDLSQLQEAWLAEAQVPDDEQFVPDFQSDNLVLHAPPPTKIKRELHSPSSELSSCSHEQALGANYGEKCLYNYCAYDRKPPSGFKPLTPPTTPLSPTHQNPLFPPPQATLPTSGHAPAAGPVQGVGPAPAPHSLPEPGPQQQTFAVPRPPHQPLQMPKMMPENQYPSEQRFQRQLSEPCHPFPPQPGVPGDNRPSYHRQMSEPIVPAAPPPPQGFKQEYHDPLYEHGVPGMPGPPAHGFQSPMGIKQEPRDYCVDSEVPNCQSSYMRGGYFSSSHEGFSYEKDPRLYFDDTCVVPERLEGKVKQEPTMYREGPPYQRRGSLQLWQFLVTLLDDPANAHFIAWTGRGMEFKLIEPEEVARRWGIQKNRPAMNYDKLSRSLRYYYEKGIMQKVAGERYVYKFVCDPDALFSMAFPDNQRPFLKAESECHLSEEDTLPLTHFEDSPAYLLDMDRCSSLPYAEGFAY
# Chain of CRX (O43186 whole entry): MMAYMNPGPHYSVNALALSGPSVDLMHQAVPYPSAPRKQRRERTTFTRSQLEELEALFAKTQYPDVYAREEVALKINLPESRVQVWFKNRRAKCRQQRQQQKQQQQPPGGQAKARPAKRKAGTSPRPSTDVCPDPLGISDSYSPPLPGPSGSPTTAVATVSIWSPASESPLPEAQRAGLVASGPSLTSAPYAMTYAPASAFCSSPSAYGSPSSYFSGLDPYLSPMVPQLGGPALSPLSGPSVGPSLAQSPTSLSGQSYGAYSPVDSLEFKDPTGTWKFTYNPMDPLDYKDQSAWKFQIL
# Chain of ELF1 (P32519 whole entry): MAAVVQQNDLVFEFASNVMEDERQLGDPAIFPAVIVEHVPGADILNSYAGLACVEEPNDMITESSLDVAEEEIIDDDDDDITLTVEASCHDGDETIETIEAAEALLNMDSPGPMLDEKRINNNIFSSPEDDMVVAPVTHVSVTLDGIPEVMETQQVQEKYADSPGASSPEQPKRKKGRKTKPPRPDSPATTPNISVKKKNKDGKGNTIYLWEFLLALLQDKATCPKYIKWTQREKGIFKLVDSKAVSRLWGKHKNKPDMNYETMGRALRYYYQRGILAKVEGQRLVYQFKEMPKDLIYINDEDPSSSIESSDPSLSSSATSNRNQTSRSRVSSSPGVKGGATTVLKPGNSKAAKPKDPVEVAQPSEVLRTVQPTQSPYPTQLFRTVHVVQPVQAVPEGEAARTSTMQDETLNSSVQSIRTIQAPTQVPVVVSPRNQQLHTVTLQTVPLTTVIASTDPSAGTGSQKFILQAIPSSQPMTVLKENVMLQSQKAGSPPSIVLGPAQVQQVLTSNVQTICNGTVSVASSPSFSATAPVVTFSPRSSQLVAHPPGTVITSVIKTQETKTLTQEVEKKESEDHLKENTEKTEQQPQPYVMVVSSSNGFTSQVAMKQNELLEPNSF
# Chain of SPIB (Q01892 whole entry): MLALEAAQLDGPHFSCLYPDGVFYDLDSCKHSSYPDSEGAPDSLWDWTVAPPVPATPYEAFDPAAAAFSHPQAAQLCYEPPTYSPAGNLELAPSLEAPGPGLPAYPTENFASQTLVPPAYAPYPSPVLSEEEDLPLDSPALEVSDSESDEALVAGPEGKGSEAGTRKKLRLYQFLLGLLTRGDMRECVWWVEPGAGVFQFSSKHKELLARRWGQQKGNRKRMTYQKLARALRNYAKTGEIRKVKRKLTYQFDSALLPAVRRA
# Chain of HSF1 (Q00613 whole entry): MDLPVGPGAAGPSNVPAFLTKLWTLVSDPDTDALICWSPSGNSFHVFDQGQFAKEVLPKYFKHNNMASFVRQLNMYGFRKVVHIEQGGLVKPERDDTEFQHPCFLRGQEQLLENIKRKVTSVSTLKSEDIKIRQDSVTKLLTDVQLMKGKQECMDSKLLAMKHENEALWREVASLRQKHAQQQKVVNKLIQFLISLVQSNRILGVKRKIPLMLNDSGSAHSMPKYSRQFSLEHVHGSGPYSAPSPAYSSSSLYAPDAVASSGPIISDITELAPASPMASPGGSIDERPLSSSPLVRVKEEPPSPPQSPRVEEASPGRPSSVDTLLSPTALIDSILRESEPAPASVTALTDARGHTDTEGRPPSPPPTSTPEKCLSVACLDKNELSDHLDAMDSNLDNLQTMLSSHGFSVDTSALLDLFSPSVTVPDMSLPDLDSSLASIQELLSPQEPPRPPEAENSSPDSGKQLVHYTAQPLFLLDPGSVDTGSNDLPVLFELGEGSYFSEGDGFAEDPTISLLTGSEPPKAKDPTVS
# Chain of ELF4 (Q99607 whole entry): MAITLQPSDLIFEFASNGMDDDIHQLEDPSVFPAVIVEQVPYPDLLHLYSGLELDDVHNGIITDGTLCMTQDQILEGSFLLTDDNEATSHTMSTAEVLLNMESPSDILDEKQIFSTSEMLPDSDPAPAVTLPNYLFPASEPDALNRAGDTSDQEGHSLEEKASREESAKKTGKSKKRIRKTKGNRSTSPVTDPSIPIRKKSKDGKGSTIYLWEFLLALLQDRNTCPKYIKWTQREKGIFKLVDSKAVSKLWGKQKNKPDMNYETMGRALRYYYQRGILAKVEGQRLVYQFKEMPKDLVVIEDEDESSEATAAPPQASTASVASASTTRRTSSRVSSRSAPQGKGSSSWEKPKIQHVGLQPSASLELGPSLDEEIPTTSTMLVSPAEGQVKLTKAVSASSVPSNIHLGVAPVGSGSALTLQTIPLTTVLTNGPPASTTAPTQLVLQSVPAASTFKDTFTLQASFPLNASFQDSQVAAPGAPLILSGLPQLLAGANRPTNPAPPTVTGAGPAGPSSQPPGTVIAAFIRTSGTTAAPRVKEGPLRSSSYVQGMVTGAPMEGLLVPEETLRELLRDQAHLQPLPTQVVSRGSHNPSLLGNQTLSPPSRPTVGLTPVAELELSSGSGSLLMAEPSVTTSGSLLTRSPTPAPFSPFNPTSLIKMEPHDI
sequence,measurement,setting,value
CTGATG,binding signal,FLI1,"1.75 fold enrichment (6-mer frequency, TF over GST control)"
same,binding signal,ELK1,"1.65 fold enrichment (6-mer frequency, TF over GST control)"
same,binding signal,GABPA,"1.7 fold enrichment (6-mer frequency, TF over GST control)"
same,binding signal,ERG,"1.43 fold enrichment (6-mer frequency, TF over GST control)"
same,binding signal,ELF1,"1.6 fold enrichment (6-mer frequency, TF over GST control)"
same,binding signal,EHF,"1.59 fold enrichment (6-mer frequency, TF over GST control)"
same,binding signal,SPI1,"1.63 fold enrichment (6-mer frequency, TF over GST control)"
same,binding signal,SPIB,"1.7 fold enrichment (6-mer frequency, TF over GST control)"
same,binding signal,ELK3,"1.5 fold enrichment (6-mer frequency, TF over GST control)"
same,binding signal,FEV,"1.62 fold enrichment (6-mer frequency, TF over GST control)"
same,binding signal,ETV5,"1.65 fold enrichment (6-mer frequency, TF over GST control)"
same,binding signal,HSF1,"1.33 fold enrichment (6-mer frequency, TF over GST control)"
same,binding signal,SPIC,"1.79 fold enrichment (6-mer frequency, TF over GST control)"
same,binding signal,ELF4,"1.79 fold enrichment (6-mer frequency, TF over GST control)"
same,binding signal,ELK4,"1.83 fold enrichment (6-mer frequency, TF over GST control)"
same,binding signal,ETV2,"1.7 fold enrichment (6-mer frequency, TF over GST control)"
same,binding signal,ELF3,"1.65 fold enrichment (6-mer frequency, TF over GST control)"
same,binding signal,CRX,"1.46 fold enrichment (6-mer frequency, TF over GST control)"
same,binding signal,ETV1,"1.61 fold enrichment (6-mer frequency, TF over GST control)"
